# According to PubChem BioAssay:
# Active and inactive are the calls of the source.
# Tests used:
# [1] = binders of probe aFSTL3 on microarray, primary screen, stem cell growth factor project, biochemical, small-molecule microarray, fluorescence 635/667 (AID 1064); conditions: higher = more signal;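 also: measures binding of the biotinylated anti-FSTL3 antibody to printed compounds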
# [2] = binders from COS7 lysate, DM2A8 probe, primary screen, torsin A project, cell lysate, small-molecule microarray, fluorescence 635/667 (AID 1065); conditions: higher = more signal, COS7 lysate expressing mutant human TOR1A
# [3] = binders of probe aFGF2 on microarray, primary screen, stem cell growth factor project, biochemical, small-molecule microarray, fluorescence 635/667 (AID 1067); conditions: higher = more signal;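 also: measures binding of biotinylated aFGF2 protein to printed compounds on slides; z-score merges feature fluorescence and signal-to-noise across triplicate slides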
# [4] = binders of probe aFGF10 on microarray, primary screen, stem cell growth factor project, biochemical, small-molecule microarray, fluorescence 635/667 (AID 1071); conditions: higher = more signal;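 also: score merges 667 nm spot intensity and signal to noise from triplicate slides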
# [5] = biological target: Neurogenic locus notch homolog protein 2 (Homo sapiens) (UniProt Q04721); test: Notch2 binders on small-molecule microarrays, primary screen, biochemical, small-molecule microarray, 635 nm fluorescence, stem cell growth factors (AID 1073); conditions: Notch2 binding, higher = more signal
# [6] = biological target: Pro-neuregulin-1, membrane-bound isoform (Homo sapiens) (UniProt Q02297); test: NRG1 binders on small-molecule microarrays, primary screen, psychiatric disease protein project, biochemical, small-molecule microarray, fluorescence 635/667 (AID 1075); conditions: NRG1 binding, 635 nm fluorescence, higher = more signal;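 also: score combines 667 nm spot fluorescence with signal to noise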
# Sequence of Pro-neuregulin-1, membrane-bound isoform (Homo sapiens) (Q02297 whole entry, looked up, the tested form may be a part, canonical isoform): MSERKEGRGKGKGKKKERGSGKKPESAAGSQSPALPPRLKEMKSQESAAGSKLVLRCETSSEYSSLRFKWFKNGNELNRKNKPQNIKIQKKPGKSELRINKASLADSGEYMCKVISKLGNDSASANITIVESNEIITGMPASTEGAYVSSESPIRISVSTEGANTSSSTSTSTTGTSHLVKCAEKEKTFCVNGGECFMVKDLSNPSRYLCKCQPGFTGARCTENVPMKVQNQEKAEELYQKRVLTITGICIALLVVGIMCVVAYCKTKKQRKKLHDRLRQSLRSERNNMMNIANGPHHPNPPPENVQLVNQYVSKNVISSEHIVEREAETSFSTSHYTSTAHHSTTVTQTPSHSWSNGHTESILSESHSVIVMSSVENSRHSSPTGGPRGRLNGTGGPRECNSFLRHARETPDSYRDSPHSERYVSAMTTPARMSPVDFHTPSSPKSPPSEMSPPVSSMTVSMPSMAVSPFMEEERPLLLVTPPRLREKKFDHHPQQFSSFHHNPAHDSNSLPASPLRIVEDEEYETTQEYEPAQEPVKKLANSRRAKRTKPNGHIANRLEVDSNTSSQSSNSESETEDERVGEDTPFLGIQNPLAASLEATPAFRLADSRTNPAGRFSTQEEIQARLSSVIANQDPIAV
# [7] = test system: Neuregulin-1 EGF-like domain; test: binders of neuregulin-1 EGF-like domain, primary screen, biochemical, small-molecule microarray, 635 nm fluorescence (AID 1081); conditions: small-molecule microarray binding, higher = more signal;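 also: binding of the protein to compounds printed on small-molecule microarray slides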
# [8] = FRG1 promoter luciferase signal modulators, primary screen, FRG1 inhibition for FSHD, cell-based, C2C12 myotubes, firefly/Renilla luciferase, luminescence (AID 1084); conditions: higher = more signal, called active from +8 up or from −8 down
# [9] = binders of probe aFST on microarray, primary screen, stem cell growth factor project, biochemical, small-molecule microarray, fluorescence 635/667 (AID 1086); conditions: higher = more signal;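 also: score merges 667 nm fluorescence with signal-to-noise of each printed compound spot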
# [10] = binders of probe aHhip on microarray, primary screen, stem cell growth factor project, biochemical, small-molecule microarray, fluorescence 635/667 (AID 1087); conditions: higher = more signal;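 also: score merges spot fluorescence at 667nm with spot signal to noise ratio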
# [11] = test system: PRMT1 (protein arginine N-methyltransferase 1); test: PRMT1 binders on small-molecule microarrays, primary screen, biochemical, small-molecule microarray, 635 nm fluorescence (AID 1088); conditions: small-molecule microarray binding, higher = more signal;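 also: binding of Prmt1 protein to compounds spotted on small-molecule microarray slides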
# [12] = yeast growth modulation, basal conditions, primary screen, YJM789 clinical isolate, OD600, 24 h (AID 1089);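 also: growth of clinical yeast isolate S. cerevisiae YJM 789 seeded 1000 cells per well; test concentration not given here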; conditions: S. cerevisiae YJM789 growth, higher = more signal, called active from +8 up or from −8 down
# [13] = fission yeast growth modulation, primary screen, strain 972, OD600, 24 h, no modulator (AID 1090);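 also: basal condition with compound alone and no growth modifier present; test concentration not given here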; conditions: S. pombe 972 growth, higher = more signal, called active from +8 up or from −8 down
# [14] = S. cerevisiae growth modulation with rapamycin, primary screen, strain BY4716, OD600, 96 h (AID 1091); conditions: higher = more signal, called active from +8 up or from −8 down; also: test concentration not given here
# [15] = biological target: Torsin-1A-interacting protein 2 (Homo sapiens) (UniProt Q8NFQ8); test: LULL1 binders on small-molecule microarray, primary screen, cell lysate, human LULL1 lysate, 635/667 nm fluorescence (AID 1092); conditions: hLULL1 lysate binding, 635 nm fluorescence, higher = more signal;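 also: probe is lysate of COS7 cells overexpressing human LULL1; score merges per-feature 667 nm fluorescence with signal-to-noise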
# Sequence of Torsin-1A-interacting protein 2 (Homo sapiens) (Q8NFQ8 whole entry, looked up): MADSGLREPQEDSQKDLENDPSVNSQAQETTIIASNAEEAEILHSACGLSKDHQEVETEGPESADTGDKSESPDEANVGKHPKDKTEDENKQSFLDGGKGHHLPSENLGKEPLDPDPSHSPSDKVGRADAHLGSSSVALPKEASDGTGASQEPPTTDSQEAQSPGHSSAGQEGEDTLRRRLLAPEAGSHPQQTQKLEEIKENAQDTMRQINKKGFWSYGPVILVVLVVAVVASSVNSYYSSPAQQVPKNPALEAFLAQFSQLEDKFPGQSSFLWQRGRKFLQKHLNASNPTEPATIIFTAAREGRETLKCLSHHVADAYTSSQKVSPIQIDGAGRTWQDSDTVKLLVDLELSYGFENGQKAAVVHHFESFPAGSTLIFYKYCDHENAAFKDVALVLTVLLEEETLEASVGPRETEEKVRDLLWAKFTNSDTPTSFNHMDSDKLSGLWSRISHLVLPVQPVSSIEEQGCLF
# [16] = E. coli growth modulation, two-sided OD650, primary screen, E. coli filamentation project, strain DRC41, 24 h (AID 1093); conditions: OD650, 24 h, higher = more signal, called active from +8 up or from −8 down;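 also: MC1000 strain lacking acrAB efflux and sulA so SOS filamentation is blocked; test concentration not given here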
# [17] = small-molecule microarray binders of probe aLefty2, primary screen, biochemical, biotinylated probe, 635/667 nm fluorescence (AID 1094); conditions: higher = more signal;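 also: score merges spot fluorescence near 667 nm with spot signal-to-noise ratio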
# [18] = test system: Noggin (protein binding on small-molecule microarray); test: Noggin binders on small-molecule microarray, primary screen, biochemical, 635/667 nm fluorescence (AID 1095); conditions: 635 nm fluorescence, higher = more signal;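 also: score merges 667 nm feature fluorescence with signal to noise over triplicate slides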
# [19] = biological target: Neurogenic locus notch homolog protein 3 (Homo sapiens) (UniProt Q9UM47); test: NOTCH3 binders on small-molecule microarray, primary screen, biochemical, 635/667 nm fluorescence (AID 1096); conditions: NOTCH3 binding, 635 nm fluorescence, higher = more signal
# Sequence of Neurogenic locus notch homolog protein 3 (Homo sapiens) (Q9UM47 whole entry, looked up): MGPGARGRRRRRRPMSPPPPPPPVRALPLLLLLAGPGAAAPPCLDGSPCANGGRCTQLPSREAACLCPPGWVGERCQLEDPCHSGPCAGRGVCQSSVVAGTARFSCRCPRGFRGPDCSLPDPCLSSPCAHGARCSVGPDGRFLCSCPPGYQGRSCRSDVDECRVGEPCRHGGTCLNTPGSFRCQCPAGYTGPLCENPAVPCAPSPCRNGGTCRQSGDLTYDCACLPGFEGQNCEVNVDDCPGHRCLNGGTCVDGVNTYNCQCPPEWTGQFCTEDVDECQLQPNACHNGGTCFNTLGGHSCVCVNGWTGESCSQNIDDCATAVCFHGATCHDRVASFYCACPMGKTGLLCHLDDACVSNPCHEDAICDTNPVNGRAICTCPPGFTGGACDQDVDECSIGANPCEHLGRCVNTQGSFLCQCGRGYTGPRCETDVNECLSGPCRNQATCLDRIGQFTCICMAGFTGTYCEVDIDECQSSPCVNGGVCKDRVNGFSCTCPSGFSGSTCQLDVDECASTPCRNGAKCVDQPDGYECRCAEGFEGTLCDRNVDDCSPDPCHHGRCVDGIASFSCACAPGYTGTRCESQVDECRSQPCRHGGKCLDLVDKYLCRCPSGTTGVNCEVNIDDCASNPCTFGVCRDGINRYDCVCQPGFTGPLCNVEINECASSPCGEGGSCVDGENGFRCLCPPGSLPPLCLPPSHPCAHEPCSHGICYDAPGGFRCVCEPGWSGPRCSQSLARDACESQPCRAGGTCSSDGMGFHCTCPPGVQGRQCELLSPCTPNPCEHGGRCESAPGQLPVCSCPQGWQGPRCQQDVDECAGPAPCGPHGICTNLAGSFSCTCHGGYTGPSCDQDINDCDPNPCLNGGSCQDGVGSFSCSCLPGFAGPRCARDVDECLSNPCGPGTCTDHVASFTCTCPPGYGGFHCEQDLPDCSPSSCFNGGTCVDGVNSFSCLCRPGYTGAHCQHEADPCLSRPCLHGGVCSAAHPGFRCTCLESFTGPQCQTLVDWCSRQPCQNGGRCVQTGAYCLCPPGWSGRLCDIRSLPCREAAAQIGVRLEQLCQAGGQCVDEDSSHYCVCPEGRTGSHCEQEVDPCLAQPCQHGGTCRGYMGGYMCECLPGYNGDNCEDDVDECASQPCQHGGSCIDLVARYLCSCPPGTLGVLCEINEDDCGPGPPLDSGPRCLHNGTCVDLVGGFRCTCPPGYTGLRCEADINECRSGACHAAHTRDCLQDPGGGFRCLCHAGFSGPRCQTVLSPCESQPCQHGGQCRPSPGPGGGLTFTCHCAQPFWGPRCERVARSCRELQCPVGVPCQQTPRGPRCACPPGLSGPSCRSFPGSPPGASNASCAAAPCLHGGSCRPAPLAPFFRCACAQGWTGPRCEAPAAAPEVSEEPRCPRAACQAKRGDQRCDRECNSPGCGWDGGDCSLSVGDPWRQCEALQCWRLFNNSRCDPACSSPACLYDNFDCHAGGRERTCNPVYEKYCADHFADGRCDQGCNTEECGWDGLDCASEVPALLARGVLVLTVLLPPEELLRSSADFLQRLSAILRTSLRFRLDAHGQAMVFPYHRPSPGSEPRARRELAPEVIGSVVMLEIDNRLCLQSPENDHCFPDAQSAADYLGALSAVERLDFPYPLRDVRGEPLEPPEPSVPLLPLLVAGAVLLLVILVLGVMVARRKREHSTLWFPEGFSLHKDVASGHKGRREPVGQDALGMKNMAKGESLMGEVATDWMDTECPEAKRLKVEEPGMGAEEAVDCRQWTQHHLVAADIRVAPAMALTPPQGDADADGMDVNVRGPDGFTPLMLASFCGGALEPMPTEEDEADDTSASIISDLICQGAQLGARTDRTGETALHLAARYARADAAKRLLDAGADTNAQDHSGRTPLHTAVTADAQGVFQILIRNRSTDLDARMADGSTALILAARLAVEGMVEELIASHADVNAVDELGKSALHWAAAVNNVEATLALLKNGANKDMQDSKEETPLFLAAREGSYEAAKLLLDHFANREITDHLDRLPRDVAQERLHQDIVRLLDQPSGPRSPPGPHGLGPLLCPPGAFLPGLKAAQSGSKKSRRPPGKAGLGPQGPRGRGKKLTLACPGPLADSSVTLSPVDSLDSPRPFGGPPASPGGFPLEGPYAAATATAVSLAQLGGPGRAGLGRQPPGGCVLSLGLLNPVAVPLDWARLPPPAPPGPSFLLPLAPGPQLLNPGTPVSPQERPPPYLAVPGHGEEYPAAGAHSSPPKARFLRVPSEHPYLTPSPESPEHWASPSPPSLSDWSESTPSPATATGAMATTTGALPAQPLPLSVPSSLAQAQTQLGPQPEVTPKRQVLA
# [20] = small-molecule microarray binders of probe aEGFR, primary screen, biochemical, biotinylated probe, 635/667 nm fluorescence (AID 1097); conditions: higher = more signal;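 also: probe is a biotinylated anti-EGFR antibody binding compounds printed on slides; score combines fluorescence near 667 nm and signal to noise of each spot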
SMILES,composite z-score [1],composite z-score [2],composite z-score [3],composite z-score [4],composite z-score [5],composite z-score [6],composite z-score [7],z-score [8],composite z-score [9],composite z-score [10],composite z-score [11],z-score [12],z-score [13],z-score [14],composite z-score [15],z-score [16],composite z-score [17],composite z-score [18],composite z-score [19],composite z-score [20]
COc1ccc(C(=O)Nc2ccc(CN3C(=O)[C@@]4(O[C@@H](CC(=O)N5Cc6ccccc6C[C@H]5CO)[C@H]([Si](C)(C)c5ccc(OC)cc5)[C@H]4C)c4ccccc43)cc2)cc1,-0.313,0.17,0.0275,0.158,-0.0395,0.822,1.1,-4.29 (inactive),0.185,-0.173,1.51,-1.8 (inactive),0.821 (inactive),1.87 (inactive),1.92,0.265 (inactive),-0.215,1.61,1.13,-0.0961
[N-]=[N+]=NCc1ccccc1C[C@]1(C(=O)NCCN2CCOCC2)N=C(c2ccc(OCCCO)cc2)O[C@H]1c1ccccc1,0.081,0.205,-0.0085,0.713,0.0617,1.32,1.26,-0.849 (inactive),0.632,-0.0296,1.54,-2.01 (inactive),-0.85 (inactive),-2.06 (inactive),3.22,0.677 (inactive),-0.0519,1.88,0.626,-0.0382
C=CC[C@@]1(C(=O)NCCN2CCOCC2)N=C(c2ccc(OCCCO)cc2)O[C@@H]1c1ccccc1,0.424,1.64,0.0342,0.66,0.52,0.595,1.36,0.254 (inactive),1.16,0.124,1.54,0.305 (inactive),0.132 (inactive),0.33 (inactive),3.01,0.0348 (inactive),0.0634,2.08,0.625,0.0149
CC(C)NC(=O)[C@@H]1c2ccccc2C(=O)N(Cc2cc(C(F)(F)F)cc(C(F)(F)F)c2)[C@H]1c1ccc(CO)cc1,0.27,0.255,0.0032,-0.0264,0.805,0.104,0.663,0.306 (inactive),0.619,0.0596,1.46,-0.245 (inactive),-0.593 (inactive),-0.517 (inactive),2.4,-0.216 (inactive),-0.0107,0.598,1.04,-0.0248
Cc1cc(C)c(C(O)C2C=CC3C(=O)N(c4ccccc4)C(=O)C3N2Nc2ccccc2)c(C)c1 (stereo not given),0.175,0.668,0.216,1.08,1.56,1.99,1.22,0.423 (inactive),1.25,-0.189,1.56,0.839 (inactive),0.483 (inactive),0.0441 (inactive),3.47,-1.02 (inactive),0.506,0.0982,1.05,0.178
COC(=O)C(CC#Cc1ccc2c(c1)[C@]1(C(=O)N2)[C@H](C(=O)N2CCc3cc(OC)c(OC)cc3C2)[C@H]2C(=O)O[C@H](c3ccccc3)[C@H](c3ccccc3)N2[C@@H]1c1ccc(OCCO)cc1)C(=O)OC,-0.295,1.53,-0.145,0.945,1.54,1.75,1.31,0.732 (inactive),0.672,0.0373,1.55,3.22 (inactive),1.63 (inactive),5.29 (inactive),2.82,0.37 (inactive),0.128,1.3,1.07,0.174
COC(=O)[C@@]1(Cc2ccc(OC)cc2)[C@H]2c3cc(C(=O)N(C)C)n(Cc4cc(F)c(F)c(F)c4)c3C[C@H]2CN1C(=O)c1ccccc1,0.831,-0.136,0.329,0.594,1.74,1.81,1.08,2.19 (inactive),1.24,0.987,0.456,0.725 (inactive),0.129 (inactive),4.07 (inactive),3.44,-0.909 (inactive),0.625,-0.217,1.04,0.58
COCCCNC(=O)[C@]1(Cc2ccccc2CN=[N+]=[N-])N=C(c2ccc(OCCCO)cc2)O[C@@H]1c1ccccc1CN=[N+]=[N-],0.726,0.686,0.256,1.03,1.25,1.84,1.15,-1.35 (inactive),1.23,0.537,1.51,-0.353 (inactive),1.34 (inactive),31.6 (active),3.17,0.378 (inactive),0.419,0.342,0.697,0.332
CC(C)C[C@H]1NC(=O)[C@H](C)NC(=O)[C@@]23C(=O)N[C@@H](Cc4ccccc4)C2[C@H](C)[C@@]2(C)O[C@H]2C3/C=C/C/C=C\CNC1=O (stereo not given in full),-0.021,0.366,-0.104,-0.0496,-0.465,0.0659,0.511,0.171 (inactive),-0.521,-0.54,0.653,-1.14 (inactive),-1.25 (inactive),-1.07 (inactive),2.44,-0.847 (inactive),-0.27,-0.344,0.0715,-0.158
C[N+](C)(C)CCCCCCNC(=O)[C@@H]1C[C@@H]2C(=O)NCC(=O)N2[C@@H]1c1cccc(OCCO)c1,-0.419,0.488,-0.125,-0.114,0.033,0.021,1.22,4.06 (inactive),-0.0422,-0.34,1.55,-0.947 (inactive),0.0641 (inactive),-0.683 (inactive),2.23,1.3 (inactive),-0.207,1.49,1.1,-0.0531
